# PI4K2A block = qHTS for small molecular inhibitors of PI4K2A; activity change, negative = inhibition, % at 76.9 µM; purified PI4K2A, ADP-Glo luminescence, 1 h; hits give low values; Phosphatidylinositol 4-kinase type 2-alpha (Homo sapiens), Q9BTU6; hit rate 0.13% among 420,000; in the data active = activity change below about -50%; inconclusive = mostly about -30% to -49%;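 also: -100% = wells without enzyme as full effect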
#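 PI4K2A activity was measured by ADP-Glo luminescence: enzyme (4 ug/mL stock) and phosphatidylinositol (1.2 mM stock) in Tris pH 7.5/MgCl2/EGTA/Triton X-100 buffer were reacted with ATP (300 microM stock) for one hour at ambient temperature.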
# A549 tox-1 = Nrf2 qHTS screen for inhibitors: counterscreen for cytotoxicity; A549 ARE-Fluc cells, CellTiter-Fluor viability, 18-24 h; Potency, µM (top dose mostly 46 µM), for inactives: top-dose activity change, negative = cytotoxicity, hits mostly inhibitors; hit rate 0.16% among 390,000; AID 504648, 2011; also: potency is read from the fitted curve at half-maximal effect
#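 Cytotoxicity counterscreen: CellTiter-Fluor fluorescence was measured in A549 ARE_Fluc cells after 18-24 h of compound exposure in a concentration series. The subsequent BugLite luminescent read reports ARE-luciferase activity.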
# Nrf2 inh = Nrf2 qHTS screen for inhibitors | A549 ARE-Fluc reporter, luciferase luminescence, 18-24 h | Potency, µM (titrated, usually from 46 µM), for inactives: top-dose activity change, negative = inhibition, usual class: inhibitors | hit rate 2.1% among 360,000; also: potency is read from the fitted curve at half-maximal effect; nearly all actives have a fitted effect of over 60% in size
#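 Quantitative HTS in A549 cells stably bearing an antioxidant response element-firefly luciferase construct. Inhibition of Nrf2-driven transcription was scored by luminescence after 18-24 h of compound exposure at 37 °C.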
# KB-3-1 cytotox = qHTS assay for MDR1-selective chemotherapeutics: Primary screen using the parental adenocarcinoma cell KB-3-1 | KB-3-1 viability, CellTiter-Glo ATP luminescence, 72 h | Potency, µM (highest dose often 46.1 µM), usual class: cytotoxic | hit rate 1.4% among 400,000; also: potency is read from the fitted curve at half-maximal effect; nearly all actives have a fitted effect of over 60% in size
#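 Viability of parental KB-3-1 cells, measured by CellTiter-Glo luminescence, followed a 72 h incubation at 37 °C with pinned compounds in phenol-red-free DMEM containing 10% FBS.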
# Giardia killer = Small Molecules that selectively kill Giardia lamblia: qHTS; Giardia lamblia trophozoite viability; activity change, % at 7.66 µM, hits read low; hit rate 0.15% among 340,000; AID 540267, 2011; in the data active = activity change below about -80%; inconclusive = between about -30% and that limit;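 also: parasites exposed to compound for two days anaerobically before the ATP read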
#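 Each well holds 100 Giardia trophozoites and compound. After two days (48 hrs) at 37 deg C in anaerobic conditions, ATP is quantified by luminescence.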
# KB-V1 cytotox = qHTS assay for MDR1-selective chemotherapeutics: Primary screen using the drug-selected MDR subline cells KB-V1. KB-V1 MDR cells viability, CellTiter-Glo, 72 h. Potency, µM (doses to about 46.1 µM), most hits filed as cytotoxic. hit rate 3.4% among 400,000. AID 1347076, 2019; also: potency is read from the fitted curve at half-maximal effect; nearly all actives have a fitted effect of over 60% in size
#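 In this primary screen, KB-V1 cells overexpressing P-gp are incubated with library compounds (lowest to highest concentration) for 72 h at 37 degrees C before a luminescent ATP viability read.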
# FLuc enzyme inh = Nrf2 qHTS screen for inhibitors: Purified Fluc Biochemical Counterscreen for Hit Validation; AID 720522, 2013; purified firefly luciferase, luminescence inhibition; shares compounds with Nrf2 inh; hit rate 4% among 1,400; Potency, µM (titrated, usually from 57.5 µM), for inactives: top-dose activity change, negative = inhibition, most hits filed as inhibitors; also: potency is read from the fitted curve at half-maximal effect; nearly all actives have a fitted effect of over 65% in size
# Target sequence (P08659 whole entry, looked up): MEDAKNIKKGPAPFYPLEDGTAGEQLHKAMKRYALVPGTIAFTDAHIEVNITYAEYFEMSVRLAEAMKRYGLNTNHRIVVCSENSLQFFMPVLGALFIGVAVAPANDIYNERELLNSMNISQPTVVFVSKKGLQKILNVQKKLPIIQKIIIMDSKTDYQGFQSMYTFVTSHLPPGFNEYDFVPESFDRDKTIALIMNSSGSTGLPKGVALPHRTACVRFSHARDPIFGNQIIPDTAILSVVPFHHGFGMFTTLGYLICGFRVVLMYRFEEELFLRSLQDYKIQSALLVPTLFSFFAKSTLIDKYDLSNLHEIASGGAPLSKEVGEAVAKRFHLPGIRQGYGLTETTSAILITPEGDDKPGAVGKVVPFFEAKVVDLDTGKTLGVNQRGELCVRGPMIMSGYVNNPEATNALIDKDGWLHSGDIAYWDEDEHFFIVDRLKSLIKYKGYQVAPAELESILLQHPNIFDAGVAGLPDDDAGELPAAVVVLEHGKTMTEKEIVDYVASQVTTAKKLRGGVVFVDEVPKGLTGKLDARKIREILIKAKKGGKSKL
# A549 tox-2 = Nrf2 qHTS screen for inhibitors: A549 ARE-Fluc Cytotoxicity Counterscreen for Hit Validation; shares compounds with Nrf2 inh; A549 ARE-Fluc cells, cytotoxicity counterscreen; Potency, µM (top dose mostly 46.1 µM), for inactives: at the top dose activity change, negative = cytotoxicity, most hits filed as inhibitors; hit rate 2% among 1,400;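 also: potency is read from the fitted curve at half-maximal effect; cells exposed to compounds for 18 to 24 hours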
# Nrf2 ARE inh = Nrf2 qHTS screen for inhibitors: Nrf2 A549 ARE-Fluc Confirmation Assay for Hit Validation; Potency, µM (doses to about 46.1 µM), without a hit: at the top dose activity change, negative = inhibition, actives largely listed as inhibitors; A549 ARE-firefly luciferase reporter, luminescence; shares compounds with Nrf2 inh; hit rate 74% among 1,400; also: potency is read from the fitted curve at half-maximal effect; nearly all actives have a fitted effect of over 65% in size
# The depositor's hits bear a star; i = inactive; ? = inconclusive; / = no result given; ! = a repeat was not active. An excerpt weighted towards active compounds, which were near 5.7% of everything screened. Unless noted, calls follow the shape of the dose curve; as a rule, active = well fitted curve in the direction sought with a large enough effect; inconclusive = small, poorly fitted or top-dose-only effect, or another doubt; inactive = no such curve, though single readings can be large; an effect the other way counts as inactive or inconclusive. Unless noted, % is scaled to controls: 0 for no effect and ±100 for the full control effect.
SMILES,PI4K2A block,A549 tox-1,Nrf2 inh,KB-3-1 cytotox,Giardia killer,KB-V1 cytotox,FLuc enzyme inh,A549 tox-2,Nrf2 ARE inh
O=C(N/N=C\c1ccc(COc2ccc([N+](=O)[O-])cc2)o1)c1cccc(Cl)c1,-7,-13%,?,i,1,i,/,/,/
CC1CCOC(=O)C=CC=CC(=O)OC2CC3OC4C5OC5(C)C(O)CC4(COC(=O)C1O)C2(C)C31CO1 (stereo not given),1,/,0.52µM*,0.21µM*,11,5.8µM*,4%,/,0.37µM*
O=C(O)CSCC(=O)N(Cc1ccccc1)c1nc(-c2ccccc2)c(-c2ccccc2)s1,0,0%,?,i,-6,i,/,/,/
O=C(Cn1c(=O)oc2cc(S(=O)(=O)N3CCCC3)ccc21)Nc1cccc(C(F)(F)F)c1,0,-10%,?,i,6,i,/,/,/
Cc1ccc(NC(=O)COc2ccc(-c3nn(C)c(=O)c4ccccc34)cc2)cc1,0,-6%,?,?,/,i,/,/,/
Cc1cccc(-c2nn3c(=O)cc(CN4CCN(C(=O)COc5ccc(Cl)cc5)CC4)nc3s2)c1,-4,3%,/,i,/,i,/,/,/
CCNc1cc(N2CCN(C)CC2)ccc1[N+](=O)[O-],27,-27%,-6%,i,1,i,/,/,/
Cc1cccc(C2CC(=O)Oc3c2c(=O)oc2ccccc32)c1 (stereo not given),-3,18%,31%,i,/,i,/,/,/
C[C@H]1[C@@H](OS(=O)(=O)O)C[C@@H]2C[C@H]([C@@H](O)c3cc(=O)[nH]c(=O)[nH]3)NC3=NC[C@H]1N32,0,-29%,0.65µM*,1µM*,8,2.1µM*,2%,/,0.23µM*
CC1=CC(C)CC(C)OC(=O)CC(c2ccc(O)cc2)NC(=O)C(Cc2c(Br)[nH]c3ccccc23)N(C)C(=O)C(C)NC(=O)C(C)C1 (stereo not given),3,1.8µM*,0.58µM*,0.18µM*,-1,1.6µM*,-11%,?,1.5µM*
CC12CCC(O)CC1CCC1C2CCC2(C)C(C3=CC(=O)OC3)CCC12O (stereo not given),8,?,0.41µM*,1.2µM*,-12,0.73µM*,1%,?,0.26µM*
CCN1CC=C(c2c[nH]c3ccccc23)CC1,5,?,1.3µM*,i,11,i,-28%,?,0.033µM*
C[C@]12CC[C@H](O)C[C@H]1CC[C@@H]1[C@@H]2C[C@@H](O)[C@]2(C)[C@@H](C3=CC(=O)OC3)CC[C@]12O,2,?,0.46µM*,1.3µM*,-3,1.6µM*,0%,?,0.46µM*
Cc1ccc(S(=O)(=O)c2nnn3c2nc(N2CCC(C(N)=O)CC2)c2cc(Cl)ccc23)cc1C,-1,-5%,?,i,/,?,/,/,/
O=C(O)c1cccc2nc3ccccc3nc12,1,-21%,2.3µM*,i,8,i,1%,-29%,3.3µM*
CNC(=O)Nc1ccc(C(=O)N/N=C\C23CC[C@@H](O)CC2(O)CC[C@@H]2[C@@H]3CCC3(C)C(C4=CC(=O)OC4)CCC23O)cc1 (stereo not given in full),-7,-16%,?,?,9,i,/,/,/
C[C@H]1O[C@@H](O[C@H]2[C@@H](O)C[C@@H](O[C@H]3[C@@H](O)C[C@H](O[C@H]4CC[C@@]5(C)[C@H](CC[C@@H]6[C@@H]5CC[C@]5(C)[C@@H](C7=CC(=O)OC7)CC[C@]65O)C4)O[C@@H]3C)O[C@@H]2C)C[C@H](O)[C@@H]1O,/,/,/,0.01µM*,/,?,1%,?,0.021µM*
Cc1ccc(OCC(=O)Nc2ccc(Cl)cc2C(=O)c2ccccc2)cc1C,-10,3%,4%,/,/,/,/,/,/
CC1=CC2OC3CC4OC(=O)C=CC=CC(C(C)O)OCC(O)C5(C)OC5C(=O)OCC2(CC1O)C4(C)C31CO1 (stereo not given),-2,/,0.41µM*,0.015µM*,-7,?,-2%,/,0.26µM*
Cc1cc(S(=O)(=O)NC(C)C)ccc1OCC(=O)N1CCN(Cc2ccc3c(c2)OCO3)CC1,-5,-29%,9.2µM*,16µM*,8,2.6µM*,-2%,-3%,-24%
O=C(Nc1ccc2c(c1)OCCO2)c1cccn(Cc2cccc(F)c2)c1=O,4,-3%,/,i,/,i,/,/,/
Cc1ccc2c(C)c3ccc4ccccc4c3c[n+]2c1,-2,?,2.6µM*,?,23,i,-1%,-29%,5.8µM*
O=C(CCCCCCCCCCC(=O)NCc1cccnc1)NCc1cccnc1,-4,-1%,?,?,-6,?,4%,-6%,?
C=C1C(=O)O[C@@H]2C[C@@H](C)[C@@H]3C=CC(=O)[C@@]3(C)[C@@H](OC(=O)CC(=O)O[C@H]3[C@@H]4C(=C)C(=O)O[C@@H]4C[C@@H](C)[C@@H]4C=CC(=O)[C@]43C)[C@H]12,-70*,15µM*,2.6µM*,i,-11,i,?,2.9µM*,2.1µM*
CC(=O)C1CCOC1=O (stereo not given),3,/,/,/,/,/,/,/,/
Nc1c(C(=O)Nc2ccc(OC(F)(F)F)cc2)sc2nc3c(cc12)N1CCC3CC1,-1,-13%,6.5µM*,/,/,/,-2%,-15%,/
O=C(O)c1cc(Oc2ccc(C(F)(F)F)cc2Cl)ccc1[N+](=O)[O-],1,-5%,3%,i,32,i,/,/,/
CCCCCCCn1c(=O)c(C(=O)Nc2cnccn2)c(O)c2ccccc21,1,?,4.1µM*,3.3µM*,7,2.6µM*,1%,?,/

# Assay outcomes (PubChem)
